Laboratory results taken from the supplement of paper PMC11732987, “Enantioselective OTUD7B fragment discovery through chemoproteomics screening and high-throughput optimisation” (Communications Chemistry, 2025).

Tests used:
Test in all cases: log2 ratio of Biotin-Ahx-Ub-VS probe labelling (fragment/DMSO); higher = less target engagement (more negative = stronger competition), active = hit call of the paper (q ≤ 0.05, log2 ratio ≤ -1)
Conditions in all cases: compound concentration: 200 uM; treatment time: 3 h
ALG13 = target: T1, ALG13 (UniProt Q9NP73)
T1 sequence (whole entry): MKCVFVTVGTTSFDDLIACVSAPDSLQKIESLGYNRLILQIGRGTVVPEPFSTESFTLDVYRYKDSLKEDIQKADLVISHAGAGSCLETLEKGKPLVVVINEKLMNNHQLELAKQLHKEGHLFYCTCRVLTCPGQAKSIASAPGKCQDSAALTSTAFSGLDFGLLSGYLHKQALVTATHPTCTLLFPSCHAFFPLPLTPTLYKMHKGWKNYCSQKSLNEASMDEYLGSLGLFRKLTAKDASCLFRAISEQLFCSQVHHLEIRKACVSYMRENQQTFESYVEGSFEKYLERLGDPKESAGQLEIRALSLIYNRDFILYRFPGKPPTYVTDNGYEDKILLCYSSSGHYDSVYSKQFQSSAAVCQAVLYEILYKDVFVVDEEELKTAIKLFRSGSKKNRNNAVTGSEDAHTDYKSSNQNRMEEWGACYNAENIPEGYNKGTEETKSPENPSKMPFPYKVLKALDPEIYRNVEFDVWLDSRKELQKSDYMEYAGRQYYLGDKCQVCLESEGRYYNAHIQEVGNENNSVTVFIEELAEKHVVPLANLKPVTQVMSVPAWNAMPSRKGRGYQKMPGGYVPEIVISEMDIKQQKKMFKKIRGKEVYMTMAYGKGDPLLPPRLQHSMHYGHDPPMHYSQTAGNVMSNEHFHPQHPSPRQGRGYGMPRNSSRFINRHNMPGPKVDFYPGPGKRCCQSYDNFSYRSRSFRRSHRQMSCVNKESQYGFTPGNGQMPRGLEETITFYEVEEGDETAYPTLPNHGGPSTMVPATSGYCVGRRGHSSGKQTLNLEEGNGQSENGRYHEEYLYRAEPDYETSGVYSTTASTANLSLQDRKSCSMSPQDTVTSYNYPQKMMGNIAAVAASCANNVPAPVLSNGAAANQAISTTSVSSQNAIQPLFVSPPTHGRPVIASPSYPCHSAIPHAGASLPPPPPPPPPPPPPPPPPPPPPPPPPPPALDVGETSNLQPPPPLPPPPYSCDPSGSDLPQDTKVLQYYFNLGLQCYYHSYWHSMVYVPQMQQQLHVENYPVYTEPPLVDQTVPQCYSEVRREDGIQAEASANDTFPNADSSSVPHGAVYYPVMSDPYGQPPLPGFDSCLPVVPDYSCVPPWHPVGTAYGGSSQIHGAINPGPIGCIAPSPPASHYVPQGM
Method in brief: (§1)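 Labelling with Biotin-Ahx-Ub-VS (0.5 µM final, 1 h) followed a 3 h triplicate treatment of HEK293T lysate (495 µg per sample, Tris/CHAPS/IGEPAL buffer with protease inhibitors) with fragment at 200 µM or vehicle. Labelled DUBs were NeutrAvidin-enriched, digested with LysC and trypsin, and run by diaPASEF LC-MS/MS. The values, average log2 fragment/vehicle ratios by unpaired t-test, come from global-median-normalised Spectronaut label-free quantities. Proteins with ≥2 unique peptides were used.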

ATXN3 = ATXN3 (UniProt P54252)
Chain of ATXN3 (P54252 whole entry): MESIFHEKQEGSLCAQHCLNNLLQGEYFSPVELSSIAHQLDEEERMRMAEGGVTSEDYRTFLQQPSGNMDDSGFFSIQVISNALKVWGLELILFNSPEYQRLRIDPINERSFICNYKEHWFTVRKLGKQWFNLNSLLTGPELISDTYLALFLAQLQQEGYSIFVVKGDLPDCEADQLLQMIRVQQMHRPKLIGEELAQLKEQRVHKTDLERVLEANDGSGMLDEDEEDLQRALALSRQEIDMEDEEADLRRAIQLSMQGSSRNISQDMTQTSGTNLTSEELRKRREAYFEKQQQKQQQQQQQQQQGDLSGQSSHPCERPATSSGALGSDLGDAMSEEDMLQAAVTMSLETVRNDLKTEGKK
Method in brief: as §1

BAP1 = target: T2, BAP1 (UniProt Q92560)
T2 sequence (whole entry): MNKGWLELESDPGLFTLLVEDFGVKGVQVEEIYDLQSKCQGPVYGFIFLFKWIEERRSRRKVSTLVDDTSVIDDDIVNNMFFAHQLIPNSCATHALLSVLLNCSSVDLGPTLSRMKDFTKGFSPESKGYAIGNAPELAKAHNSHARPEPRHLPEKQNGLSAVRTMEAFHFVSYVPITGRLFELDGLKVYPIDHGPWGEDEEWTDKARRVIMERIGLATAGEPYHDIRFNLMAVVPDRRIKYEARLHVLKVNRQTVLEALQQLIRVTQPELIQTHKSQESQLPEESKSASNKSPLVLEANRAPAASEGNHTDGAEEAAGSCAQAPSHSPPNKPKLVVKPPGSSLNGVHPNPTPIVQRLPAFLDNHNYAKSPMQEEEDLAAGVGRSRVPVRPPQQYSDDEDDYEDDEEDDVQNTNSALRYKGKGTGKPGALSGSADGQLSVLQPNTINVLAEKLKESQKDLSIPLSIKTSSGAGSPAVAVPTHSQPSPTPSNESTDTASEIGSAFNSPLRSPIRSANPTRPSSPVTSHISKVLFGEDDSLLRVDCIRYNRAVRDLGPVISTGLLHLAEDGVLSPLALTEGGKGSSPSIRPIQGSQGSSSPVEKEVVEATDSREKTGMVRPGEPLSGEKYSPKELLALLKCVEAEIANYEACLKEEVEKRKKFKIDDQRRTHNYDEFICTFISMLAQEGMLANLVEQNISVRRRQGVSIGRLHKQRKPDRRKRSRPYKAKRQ
Method in brief: as §1

EIF3F = EIF3F (UniProt O00303)
Chain of EIF3F (O00303 whole entry): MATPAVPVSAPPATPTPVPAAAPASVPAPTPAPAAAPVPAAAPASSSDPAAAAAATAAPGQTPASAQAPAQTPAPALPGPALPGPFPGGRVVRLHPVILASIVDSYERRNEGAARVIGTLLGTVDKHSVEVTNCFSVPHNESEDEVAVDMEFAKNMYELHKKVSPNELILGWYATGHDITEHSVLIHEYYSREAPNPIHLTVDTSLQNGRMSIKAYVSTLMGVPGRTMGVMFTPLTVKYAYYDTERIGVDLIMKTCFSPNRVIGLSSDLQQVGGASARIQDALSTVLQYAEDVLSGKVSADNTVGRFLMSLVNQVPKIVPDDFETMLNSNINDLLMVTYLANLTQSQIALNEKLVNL
Method in brief: as §1

EIF3H = EIF3H (UniProt O15372)
Chain of EIF3H (O15372 whole entry): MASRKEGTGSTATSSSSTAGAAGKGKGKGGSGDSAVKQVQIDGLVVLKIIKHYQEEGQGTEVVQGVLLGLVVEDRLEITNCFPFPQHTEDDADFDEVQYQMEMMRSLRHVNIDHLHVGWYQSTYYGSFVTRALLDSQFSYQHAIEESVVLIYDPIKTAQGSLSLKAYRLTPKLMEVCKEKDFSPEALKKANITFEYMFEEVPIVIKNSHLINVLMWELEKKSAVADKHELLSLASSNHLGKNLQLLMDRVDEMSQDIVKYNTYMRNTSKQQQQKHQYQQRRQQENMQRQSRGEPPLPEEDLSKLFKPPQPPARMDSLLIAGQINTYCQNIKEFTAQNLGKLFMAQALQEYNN
Method in brief: as §1

FAM105A = target: T3, FAM105A (UniProt Q9NUU6)
T3 sequence (whole entry): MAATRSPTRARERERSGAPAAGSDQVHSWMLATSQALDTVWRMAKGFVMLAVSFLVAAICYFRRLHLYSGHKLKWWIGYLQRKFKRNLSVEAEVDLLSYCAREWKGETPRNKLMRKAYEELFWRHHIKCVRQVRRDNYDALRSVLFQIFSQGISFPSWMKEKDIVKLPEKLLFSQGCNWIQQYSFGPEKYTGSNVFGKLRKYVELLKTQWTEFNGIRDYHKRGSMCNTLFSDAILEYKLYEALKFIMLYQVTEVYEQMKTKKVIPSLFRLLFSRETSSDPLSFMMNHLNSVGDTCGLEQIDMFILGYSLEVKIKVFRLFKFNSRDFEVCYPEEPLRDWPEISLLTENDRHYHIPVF
Method in brief: as §1

OTUB1 = OTUB1 (UniProt Q96FW1)
Chain of OTUB1 (Q96FW1 whole entry): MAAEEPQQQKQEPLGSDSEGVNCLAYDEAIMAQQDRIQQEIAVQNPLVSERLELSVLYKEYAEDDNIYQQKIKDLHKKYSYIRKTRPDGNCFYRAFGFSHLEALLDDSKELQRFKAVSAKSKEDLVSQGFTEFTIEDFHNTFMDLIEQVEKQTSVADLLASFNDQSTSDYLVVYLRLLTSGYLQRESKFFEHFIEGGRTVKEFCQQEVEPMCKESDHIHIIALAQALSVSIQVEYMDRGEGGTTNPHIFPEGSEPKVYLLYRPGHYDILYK
Method in brief: as §1

OTUD4 = target: T4, OTUD4 (UniProt Q01804)
T4 sequence (whole entry): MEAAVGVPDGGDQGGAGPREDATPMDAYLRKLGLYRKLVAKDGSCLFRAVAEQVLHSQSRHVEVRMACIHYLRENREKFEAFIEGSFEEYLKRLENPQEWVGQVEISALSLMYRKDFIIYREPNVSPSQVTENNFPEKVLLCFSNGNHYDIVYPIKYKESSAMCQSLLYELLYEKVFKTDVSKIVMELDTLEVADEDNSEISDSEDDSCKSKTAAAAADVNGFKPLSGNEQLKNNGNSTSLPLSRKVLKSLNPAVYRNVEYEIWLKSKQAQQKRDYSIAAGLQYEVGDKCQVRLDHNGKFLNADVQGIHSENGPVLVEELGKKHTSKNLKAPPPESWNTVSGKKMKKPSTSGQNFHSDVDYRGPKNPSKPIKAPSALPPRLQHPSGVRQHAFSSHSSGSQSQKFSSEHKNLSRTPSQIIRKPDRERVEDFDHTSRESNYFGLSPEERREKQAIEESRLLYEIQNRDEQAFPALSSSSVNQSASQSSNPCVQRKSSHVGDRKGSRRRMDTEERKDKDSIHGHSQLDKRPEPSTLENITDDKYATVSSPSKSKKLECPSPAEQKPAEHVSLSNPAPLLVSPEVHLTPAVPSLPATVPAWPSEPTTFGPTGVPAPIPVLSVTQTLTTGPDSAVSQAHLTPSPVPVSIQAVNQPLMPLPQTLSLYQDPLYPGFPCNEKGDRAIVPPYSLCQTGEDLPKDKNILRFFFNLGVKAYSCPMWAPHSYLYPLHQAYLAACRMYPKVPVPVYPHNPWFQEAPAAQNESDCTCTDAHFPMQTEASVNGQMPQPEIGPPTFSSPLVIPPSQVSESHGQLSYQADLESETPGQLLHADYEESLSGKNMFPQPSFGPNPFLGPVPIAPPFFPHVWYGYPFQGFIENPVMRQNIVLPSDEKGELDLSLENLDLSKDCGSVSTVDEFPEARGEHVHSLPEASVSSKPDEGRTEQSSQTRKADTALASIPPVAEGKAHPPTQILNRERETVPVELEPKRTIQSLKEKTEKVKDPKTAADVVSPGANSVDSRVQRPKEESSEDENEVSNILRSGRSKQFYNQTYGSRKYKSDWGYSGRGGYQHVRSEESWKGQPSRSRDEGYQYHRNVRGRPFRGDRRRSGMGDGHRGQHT
Method in brief: as §1

OTUD5 = target: T5, OTUD5 (UniProt Q96G74)
T5 sequence (whole entry): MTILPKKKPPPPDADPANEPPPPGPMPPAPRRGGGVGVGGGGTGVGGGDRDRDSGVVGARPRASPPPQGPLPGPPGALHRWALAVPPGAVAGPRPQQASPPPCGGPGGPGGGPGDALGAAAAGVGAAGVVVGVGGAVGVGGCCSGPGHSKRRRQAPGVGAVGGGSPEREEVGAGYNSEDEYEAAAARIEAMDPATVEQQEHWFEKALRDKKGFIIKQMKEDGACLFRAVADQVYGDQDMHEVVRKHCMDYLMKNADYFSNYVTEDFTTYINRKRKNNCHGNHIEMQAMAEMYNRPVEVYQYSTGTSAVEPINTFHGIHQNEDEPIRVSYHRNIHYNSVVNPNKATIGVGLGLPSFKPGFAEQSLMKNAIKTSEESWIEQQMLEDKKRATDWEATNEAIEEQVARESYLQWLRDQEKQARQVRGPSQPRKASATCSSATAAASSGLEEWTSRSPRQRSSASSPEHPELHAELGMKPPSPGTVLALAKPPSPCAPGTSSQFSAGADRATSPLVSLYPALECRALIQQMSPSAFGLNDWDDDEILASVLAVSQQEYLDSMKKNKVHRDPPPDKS
Method in brief: as §1

Measured: log2 ratio of Biotin-Ahx-Ub-VS probe labelling

CC(C)n1nccc1NC(=O)CCl
inactive: ALG13 -0.568 | ATXN3 -0.233 | EIF3F -0.0764 | EIF3H 0.237 | FAM105A 0.00922 | OTUB1 -0.27 | OTUD4 -0.438 | OTUD5 -0.522
active: BAP1 -4.23
